We go through 42 compounds from PubChem BioAssay (EPA / NIEHS).

Assay [1] concerns the target Estrogen receptor (Homo sapiens) (UniProt P03372). Description: CCTE_Deisenroth_AIME_384WELL_LUC_Active: CCTE's 384-well Estrogen Receptor Transactivation Assay with AIME metabolic competence (ERTA luciferase; metabolism positive), Deisenroth Lab (AID 2284030; active = hit-call score of the fitted dose curve at least 0.9, where 1 is the maximum). Summed up: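 Estrogenic luciferase signal in VM7Luc4E2 cells is measured at 24 hour, after chemicals have been preconditioned 2 hours with PB/BNF-induced rat hepatic S9 in alginate. Gain of signal is fitted relative to 17beta-estradiol, across 0.002 - 200 uM.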

The nature of assay [2]: CCTE_Shafer_MEA_acute_per_network_burst_spike_number_mean: CCTE's Neural Acute Assay for Average Number of Spikes in a Network Burst, Shafer Lab (AID 2284019).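 For AC50: curve fitted for loss of signal so actives reduce spikes per network burst.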 Summed up: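 Read-out is mean spike count per network burst, taken as percent change between a 40-min pre-exposure and a 40-min post-exposure recording per well. Rat primary cortical neurons on MEAs at 37 C, DIV 13 or 15; compounds at 0.03-40 uM.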

Assay [3] can be described thus: CCTE_Shafer_MEA_acute_per_network_burst_spike_number_std: CCTE's Neural Acute Assay for Standard Deviation of Number of Spikes in a Network Burst, Shafer Lab (AID 2284020).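 Note: fitted for decrease in spike-number SD versus DMSO so actives lower it.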 Put shortly:
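Spontaneous network activity of primary rat cortical neurons is recorded extracellularly before and after a 40-min compound exposure (0.03-40 uM) at 37 C. The endpoint is the well's percent change in burst spike-number SD.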

Assay [4] is described as follows: CCTE_Shafer_MEA_acute_network_burst_percentage: CCTE's Neural Acute Assay for Percentage of Network Bursts, Shafer Lab (AID 2284022).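 Note: curves fitted for loss so actives lower network burst percentage.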 Put shortly:
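On DIV 13 or 15, at least three wells of rat cortical neurons per compound are dosed at 0.03-40 uM. Spontaneous firing is detected at 8x rms noise for 40 min before and after dosing at 37 C. The percent change in network-burst spike share is reported.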

The nature of assay [5]: CCTE_Shafer_MEA_acute_cross_correlation_area: CCTE's Neural Acute Assay for Area of Cross Correlation, Shafer Lab (AID 2284024).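 Note: area under pooled inter-electrode spike cross-correlation near zero lag as percent change from own baseline; curves fitted for loss of cross-correlation area so actives lower synchrony.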 Put shortly: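 Extracellular recordings from cultured rat cortical neurons measure network synchrony as cross-correlation area; each well's post-compound value (0.03-40 uM, 40 min) is compared with its own 40 min baseline to give percent change.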

Assay [6] is described as follows: CCTE_Shafer_MEA_acute_synchrony_index: CCTE's Neural Acute Assay for Synchrony, Shafer Lab (AID 2284027).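 Note: network synchrony index of spontaneous spiking in primary rat cortical neurons on MEAs; fitted for loss of signal so actives lower synchrony relative to DMSO.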 Summed up: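 Primary rat cortical neurons on 48-well MEAs, dosed at 0.03–40 uM on DIV 13 or 15. Spikes are recorded for 40 min at 37C before and after exposure, and synchrony index (0–1) is expressed as percent change from baseline per well.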
Assay [7] is described as follows: CCTE_Deisenroth_AIME_96WELL_CTox_Active: Cytotoxicity Assessment (CTOX) in CCTE's 96-well Estrogen Receptor Transactivation Assay with AIME metabolic competence (metabolism positive), Deisenroth Lab (AID 2284028; active = hit-call score of the fitted dose curve at least 0.9, where 1 is the maximum). Put shortly:
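Chemicals (0.002–200 uM) were first incubated 2 h with alginate-immobilized phenobarbital/beta-naphthoflavone-induced male rat liver S9; conditioned medium then went onto VM7Luc4E2 cells for 24 h, with viability read by protease-substrate fluorescence, fitted bidirectionally.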

A short description of assay [8]: CCTE_Deisenroth_AIME_96WELL_CTox_Inactive: Cytotoxicity Assessment (CTOX) in CCTE's 96-well Estrogen Receptor Transactivation Assay without AIME metabolic competence (metabolism negative), Deisenroth Lab (AID 2284029; active = hit-call score of the fitted dose curve at least 0.9, where 1 is the maximum). Summed up: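 Chemicals (0.002 - 200 uM, 10 points) incubated 2 h with alginate-water microspheres (no S9), then medium moved onto VM7Luc4E2 cells for 24 h. Viability by protease-substrate cleavage to fluorescent probe; bidirectional fitting.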

Assay [9] has as its target Estrogen receptor (Homo sapiens) (UniProt P03372). Nature of the assay: CCTE_Deisenroth_AIME_96WELL_LUC_Active: CCTE's 96-well Estrogen Receptor Transactivation Assay with AIME metabolic competence (ERTA luciferase; metabolism positive), Deisenroth Lab (AID 2284023; active = hit-call score of the fitted dose curve at least 0.9, where 1 is the maximum). Put shortly:
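Chemicals pre-incubated 2 h with alginate-immobilized phenobarbital/beta-naphthoflavone-induced male Sprague Dawley rat liver S9, then medium transferred to VM7Luc4E2 cells for 24 h luciferase read-out. 10-point series 0.002 - 200 uM; fitted relative to 17beta-estradiol.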

Assay [10] shares this target. Nature of the assay: CCTE_Deisenroth_AIME_96WELL_LUC_Inactive: CCTE's 96-well Estrogen Receptor Transactivation Assay without AIME metabolic competence (ERTA luciferase; metabolism negative), Deisenroth Lab (AID 2284025; active = hit-call score of the fitted dose curve at least 0.9, where 1 is the maximum). Summed up: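 VM7Luc4E2 breast cells, luciferase read 24 h after dosing with medium pre-incubated 2 h on alginate-water lids (metabolism negative). 10-point series 0.002–200 uM, single technical replicate, n≥4; fit relative to 17beta-estradiol.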

Values joined by “and” are separate entries in the source; they are usually repeats but may differ in a detail not shown here. Equal entries are not always repeated. Results filed as inconclusive are left out. More than one record can exist for a structure, and the calls need not agree. Active and inactive are the calls of the source. Rule for the calls, unless noted: active = hit-call score of the fitted dose curve at least 0.9, where 1 is the maximum; inactive = score below 0.9.

Sequence of Estrogen receptor (Homo sapiens) (P03372 whole entry, looked up): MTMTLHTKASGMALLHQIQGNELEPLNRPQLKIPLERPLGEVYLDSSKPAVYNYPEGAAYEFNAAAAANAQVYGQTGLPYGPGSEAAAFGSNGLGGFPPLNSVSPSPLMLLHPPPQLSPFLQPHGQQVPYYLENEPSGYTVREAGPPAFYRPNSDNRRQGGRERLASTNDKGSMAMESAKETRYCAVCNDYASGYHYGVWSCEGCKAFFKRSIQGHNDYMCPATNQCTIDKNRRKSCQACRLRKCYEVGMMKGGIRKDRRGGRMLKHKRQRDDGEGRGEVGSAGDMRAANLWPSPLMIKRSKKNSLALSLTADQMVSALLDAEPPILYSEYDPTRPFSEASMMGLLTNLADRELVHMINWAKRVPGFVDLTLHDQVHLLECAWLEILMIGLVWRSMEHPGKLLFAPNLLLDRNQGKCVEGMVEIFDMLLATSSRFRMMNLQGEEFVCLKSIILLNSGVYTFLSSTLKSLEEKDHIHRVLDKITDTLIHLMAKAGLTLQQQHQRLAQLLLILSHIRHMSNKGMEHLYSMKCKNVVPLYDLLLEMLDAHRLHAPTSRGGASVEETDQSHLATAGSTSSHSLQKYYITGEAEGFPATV

Turning to `CC(=O)OC/C=C(C)/C=C/C=C(C)/C=C/C1=C(C)CCCC1(C)C`, in assay [1], the compound was called inactive.

By AC50 is commonly meant the concentration giving half of the maximal activity seen. For `CCCO[Si](OCCC)(OCCC)OCCC`, the outcome in [2], in [3], in assay [5] and in assay [6] was inactive. Besides, the AC50 in assay [4] is 2.98 µM (active).

`CC/C(=C(\c1ccccc1)c1ccc(OCCN(C)C)cc1)c1ccccc1`: the result in assay [2], in assay [3], in assay [5] and in assay [6] was inactive. For the same compound, the AC50 was 18.3 µM (active) in assay [3]; 18.3 µM (active) and 13.2 µM (active) in assay [4]; 14.8 µM (active) in assay [6]; 7.84 µM (active) in assay [7]; 74.1 µM (active) in assay [8].

Take `CC(C)(CO)CO`: the compound was classed as inactive in assay [2], in [3], in [4], in assay [5] and in assay [6].

In the case of `OC[C@H]1O[C@@H](O[C@H]2[C@H](O)[C@@H](O)[C@H](O)O[C@@H]2CO)[C@H](O)[C@@H](O)[C@H]1O`, the call in [1] was inactive.

Take `NC(N)=S`: the compound was called inactive in [1].

In the case of `N[C@@H](CCC(=O)O)C(=O)O`, the outcome in assay [2], in assay [3], in [4], in [5] and in assay [6] was inactive.

Consider `CCCCN(CCO)CCO`, for which the AC50 in assay [2] and in assay [4] was 15 µM (active) in each case. In addition, the outcome in [3], in assay [5] and in [6] was inactive.

As to `C1CCCNCC1`, in assay [1], the result was inactive.

Consider `O=C(c1ccc(OCCN2CCCCC2)cc1)c1c(-c2ccc(O)cc2)sc2cc(O)ccc12`, for which the AC50 in [2] is 4.05 µM (active); in assay [3] it was 33.9 µM (active); in [6], 36.8 µM (active). The compound was called inactive in assay [4] and in assay [5].

In the case of `CC(=O)c1ccc(C)cc1`, the outcome in assay [2], in [3], in [4], in assay [5] and in [6] was inactive.

As for `c1ccc(OCCOc2ccccc2)cc1`, the outcome in assay [2], in assay [3], in [4], in assay [5] and in assay [6] was inactive.

Consider `C#C[C@]1(O)CC[C@H]2[C@@H]3CCc4cc(O)ccc4[C@H]3CC[C@@]21C`, for which the AC50 in assay [7] was 135 µM (active); in assay [8] it was 116 µM (active).

With `CC(C)CCCC(C)(C)O`, the compound was classed as inactive in assay [2], in assay [3], in assay [4], in assay [5] and in [6].

Turning to `CCCCCCCCOC(=O)c1ccc(O)cc1`, in [1], the result was inactive.

Consider `CCCCOCCOCCO`, for which the compound was called inactive in assay [2], in [3], in assay [4], in assay [5], in assay [6] and in assay [1].

With `C[C@]12CC[C@@H]3c4ccc(O)cc4CC[C@H]3[C@@H]1CC[C@@H]2O`, the result in assay [7] and in [8] was inactive.

As to `c1ccc(Cc2ccccc2)cc1`, the AC50 in assay [9] is 74.4 µM (active). In addition, the call in assay [10] was inactive.

On to `CCn1cc(C(=O)O)c(=O)c2ccc(C)nc21`, for which the compound was classed as inactive in [2], in [3], in assay [4] and in assay [6]. In addition, in assay [5], the AC50 was 0.003 µM (active).

Consider `COc1ccc2[nH]cc(CCNC(C)=O)c2c1`, for which the outcome in assay [1] was inactive.

On to `CC(C)C(=O)c1ccccc1`, for which the compound was classed as inactive in assay [1].

Turning to `CC(=O)CC(=O)N(C)C`, in assay [1], the outcome was inactive.

With `c1ccc2scnc2c1`, the outcome in assay [1] was inactive.

`[Na+]`: in assay [1], the outcome was inactive.

Regarding `CCCCCCCCCCCCN1CCOCC1`, the compound was called inactive in assay [1].

For `CC(=O)c1ccc2ccccc2c1`, the AC50 in assay [1] is 74.9 µM (active).

`O=C(OCc1ccccc1)c1ccccc1O`: in assay [1], the call was inactive.

As for `CC(=O)Oc1c(C)c(C)c2c(c1C)CC[C@@](C)(CCC[C@H](C)CCC[C@H](C)CCCC(C)C)O2`, the compound was classed as inactive in [1].

For `CC(CCO)CC(C)(C)C` (centres undefined), the outcome in assay [1] was inactive.

With `C=C(C)C(N)=O`, the compound was called inactive in assay [1].

For the compound `CCCO`, the compound was classed as inactive in assay [1].

With `CC(C)(C)C1CCC(O)CC1` (centres undefined), the outcome in assay [1] was inactive.

Consider `C=CC(C)CCCC(C)(C)O` (centres undefined), for which the call in [1] was inactive.

`Cc1cccc(O)c1`: in assay [1], the call was inactive.

For `CC(C)N(c1ccccc1)C(C)C`, in assay [1], the call was inactive.

As for `CCCCOCCOCCOCCO`, the compound was classed as inactive in assay [1].

For the compound `CN(C)C(=O)Nc1ccccc1`, the result in assay [1] was inactive.

As for `CC(=O)C1=C(C)[C@@H]2C[C@@]3(C1)[C@H](C)CC[C@H]3C2(C)C`, the AC50 in assay [1] is 0.000204 µM (active).

`CCCC1CCC(=O)CC1`: in [1], the compound was classed as inactive.

On to `[O-]/[N+](=N\O)c1ccccc1`, for which the AC50 in assay [1] is 72.8 µM (active).

As to `CCCC[N+](C)(CCCC)CCCC`, the compound was classed as inactive in assay [1].

Turning to `CCC(C)COC(=O)CC(C)C` (centres undefined), the call in assay [1] was inactive.
